Among the data in PubChem BioAssay (EPA / NIEHS) are outcome and AC50 values, retold here.

In general, AC50 refers to the midpoint of the concentration-response curve, whichever way the signal moves.

The structures appear in SMILES notation. Inconclusive results are not listed. The source made the active and inactive calls. How the source made its calls, unless noted: active means hit-call score of the fitted dose curve at least 0.9, where 1 is the maximum; inconclusive means response in the unintended direction; inactive means score below 0.9.

Assay [1] can be described thus: ATG_TGFb_CIS: Attagene CIS-FACTORIAL HepG2 Assay for human Transforming Growth Factor (TGF) (AID 2282967; active means hit-call score of the fitted dose curve at least 0.9, where 1 is the maximum; inactive means score below 0.9). The note with it: HepG2 Attagene CIS TGFb reporter, mRNA transcription; actives raise or lower the signal. The essentials: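 HepG2 cells transiently transfected with cis-promoter-driven multiplexed reporter units; 24 h compound exposure. Reporter mRNA measured by RT-PCR, 6-FAM labeling, HpaI digestion and capillary electrophoresis; bidirectional fit versus DMSO baseline.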

Assay [2] in a line: ATG_VDRE_CIS: Attagene CIS-FACTORIAL HepG2 Assay for human Vitamin D Receptor Element (VDRE) (AID 2282968; active means hit-call score of the fitted dose curve at least 0.9, where 1 is the maximum; inactive means score below 0.9). The note with it: HepG2 VDRE cis-reporter transcription, actives raise or lower the signal. The essentials:
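In transiently transfected HepG2 liver cells, gain or loss of reporter mRNA after 24 h exposure is scored relative to DMSO, using fluorescence detection by capillary electrophoresis of RT-PCR products.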

For assay [3], the target named is Nuclear receptor subfamily 1 group I member 3 (Homo sapiens) (UniProt Q14994). The assay is described as follows: ATG_CAR_TRANS: Attagene TRANS-FACTORIAL HepG2 Assay for human Constitutive Androstane Receptor (CAR) (AID 2282969).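 Further: activators raise reporter mRNA above DMSO so AC50 marks induction.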 The note with it: HepG2 Attagene TRANS-FACTORIAL CAR reporter. The method in brief:
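Readout is reporter mRNA induction, quantified by fluorescent primer extension and capillary electrophoresis after RT-PCR. Cells were HepG2 transiently carrying chimeric NR-Gal4 constructs with GAL4-UAS reporters, treated for 24 h; activity scored upward from DMSO.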

The target in assay [4] is Estrogen receptor (Homo sapiens) (UniProt P03372). The assay is described as follows: ATG_ERa_TRANS: Attagene TRANS-FACTORIAL HepG2 Assay for human Estrogen Receptor alpha (ERa) (AID 2282970). The note with it: HepG2 Attagene TRANS ERa GAL4 reporter, mRNA. The method in brief:
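After 24 h of compound treatment, RNA from HepG2 cells bearing transfected GAL4-UAS reporter constructs is converted to cDNA, amplified and fluorescently labelled. Capillary electrophoresis resolves the ERa-linked reporter; DMSO serves as negative control.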

In assay [5] the target is X-box-binding protein 1 (Homo sapiens) (UniProt P17861). The assay is described as follows: ATG_Xbp1_CIS: Attagene CIS-FACTORIAL HepG2 Assay for human X-box Binding Protein 1 (XBP1) (AID 2282972; active means hit-call score of the fitted dose curve at least 0.9, where 1 is the maximum; inactive means score below 0.9). The note with it: HepG2 XBP1 cis-element reporter, Attagene multiplex; actives raise or lower the signal. The essentials: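 HepG2 cells transiently transfected with multiple cis-element reporter units report endogenous TF activity; 24 h exposure, then reporter mRNA measured by RT-PCR, 6-FAM labelling, HpaI digestion and capillary electrophoresis. Bidirectional fitting versus DMSO.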
Sequence of X-box-binding protein 1 (Homo sapiens) (P17861 whole entry, looked up): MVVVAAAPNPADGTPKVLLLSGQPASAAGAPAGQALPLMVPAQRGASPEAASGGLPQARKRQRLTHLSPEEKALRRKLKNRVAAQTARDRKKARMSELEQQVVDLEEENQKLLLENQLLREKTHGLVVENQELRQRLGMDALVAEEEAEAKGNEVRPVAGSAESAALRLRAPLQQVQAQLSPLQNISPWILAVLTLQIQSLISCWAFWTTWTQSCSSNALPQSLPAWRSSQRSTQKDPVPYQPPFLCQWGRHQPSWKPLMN

Assay [6] is described as follows: ATG_M_19_TRANS: Attagene TRANS-FACTORIAL HepG2 Assay for M19 Transcription Factor (Internal Marker) (AID 2282974). The note with it: HepG2 Attagene TRANS-FACTORIAL M19 internal marker reporter. The essentials: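 24 h chemical exposure of transiently transfected HepG2 (MRTU library). RNA → oligo(dT) RT → PCR → 6-FAM labelling → HpaI cut → CE fluorescence. Positive-direction fit vs DMSO baseline; background internal-marker readout.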

The target of assay [7] is Bile acid receptor (Homo sapiens) (UniProt Q96RI1). The assay is described as follows: ATG_FXR_TRANS: Attagene TRANS-FACTORIAL HepG2 Assay for Farnesoid X Receptor (FXR) (AID 2282979).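 Further: hits raise reporter mRNA above DMSO so AC50 marks FXR activation.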 The note with it: HepG2 Attagene TRANS FXR-GAL4 reporter transcription. The method in brief: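 Read-out: fluorescent reporter transcripts quantified by capillary electrophoresis after RT-PCR of total RNA. Source cells were HepG2 transiently carrying chimeric NR-GAL4 plus GAL4-UAS reporter units, dosed 24 h. Activity fitted upward relative to DMSO baseline.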

Assay [8] can be described thus: ATG_M_06_TRANS: Attagene TRANS-FACTORIAL HepG2 Assay for M06 Transcription Factor (Internal Marker) (AID 2282983). The note with it: HepG2 Attagene TRANS M06 internal marker reporter. The essentials:
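After a 24 h chemical treatment of transfected HepG2, RNA underwent DNase I treatment, reverse transcription and reporter-specific PCR; labelled, HpaI-digested products were sized by capillary electrophoresis. Signal increase relative to DMSO defined activity.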

A short description of assay [9]: ATG_M_32_TRANS: Attagene TRANS-FACTORIAL HepG2 Assay for M32 Transcription Factor (Internal Marker) (AID 2282984).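 Further: transcript level of a background control reporter unit measured by RT-PCR and capillary electrophoresis.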 The note with it: HepG2 Attagene TRANS M32 internal marker reporter. The method in brief:
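Using transiently transfected HepG2 cells exposed to test chemicals for 24 h, reporter transcripts are converted to labelled cDNA fragments and quantified by capillary electrophoresis. DMSO defines the activity baseline.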

For assay [10], the target named is Nuclear receptor subfamily 4 group A member 2 (Homo sapiens) (UniProt P43354). In words: ATG_NURR1_TRANS: Attagene TRANS-FACTORIAL HepG2 Assay for human Nuclear Receptor Related Protein 1 (NURR1) (AID 2282985). The note with it: HepG2 Attagene TRANS reporter, mRNA readout. The essentials: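 Cells: HepG2, transiently transfected. Exposure: 24 h. Detection: fluorescence of labelled RT-PCR products separated by capillary electrophoresis; upward fit versus DMSO.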
Sequence of Nuclear receptor subfamily 4 group A member 2 (Homo sapiens) (P43354 whole entry, looked up): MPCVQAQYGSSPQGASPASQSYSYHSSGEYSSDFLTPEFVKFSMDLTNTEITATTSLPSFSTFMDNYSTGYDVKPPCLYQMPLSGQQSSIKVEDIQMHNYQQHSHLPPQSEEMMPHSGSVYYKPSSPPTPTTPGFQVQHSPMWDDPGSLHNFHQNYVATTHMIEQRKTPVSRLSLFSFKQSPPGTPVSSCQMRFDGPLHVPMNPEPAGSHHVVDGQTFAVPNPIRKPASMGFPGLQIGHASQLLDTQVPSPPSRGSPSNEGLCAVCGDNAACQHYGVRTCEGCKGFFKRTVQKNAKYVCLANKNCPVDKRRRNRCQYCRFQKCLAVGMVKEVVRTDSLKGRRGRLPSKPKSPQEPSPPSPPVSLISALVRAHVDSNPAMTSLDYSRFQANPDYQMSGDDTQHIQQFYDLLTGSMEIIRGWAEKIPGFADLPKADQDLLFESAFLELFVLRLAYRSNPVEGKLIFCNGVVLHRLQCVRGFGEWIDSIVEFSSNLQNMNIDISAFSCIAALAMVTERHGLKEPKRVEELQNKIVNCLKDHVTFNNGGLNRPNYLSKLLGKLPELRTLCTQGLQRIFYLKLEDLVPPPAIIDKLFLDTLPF

Assay [11] has as its target Transcriptional activator Myb (Homo sapiens) (UniProt P10242). The assay is described as follows: ATG_Myb_CIS: Attagene CIS-FACTORIAL HepG2 Assay for human Myeloblastosis (Myb) Proto-Oncogene Transcription Factor (AID 2282986; active means hit-call score of the fitted dose curve at least 0.9, where 1 is the maximum; inactive means score below 0.9). The note with it: HepG2 Attagene CIS-FACTORIAL Myb reporter transcription; actives raise or lower the signal. The essentials: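 HepG2, transient MRTU transfection (cis-element promoters, endogenous TF activity), 24 h compound exposure. Readout: reporter mRNA via RT-PCR, 6-FAM labeling, HpaI digest, capillary electrophoresis. Gain/loss fit vs DMSO.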

In assay [12] the target is Nuclear respiratory factor 1 (Homo sapiens) (UniProt Q16656). In words: ATG_NRF1_CIS: Attagene CIS-FACTORIAL HepG2 Assay for human Nuclear Respiratory Factor 1 (NRF1) Orphan Gene (AID 2282987; active means hit-call score of the fitted dose curve at least 0.9, where 1 is the maximum; inactive means score below 0.9). The note with it: HepG2 NRF1 cis-element reporter, Attagene multiplex; actives raise or lower the signal. The essentials: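 Endogenous NRF1-driven reporter transcription measured in transiently transfected human HepG2 liver cells. Readout: reporter mRNA by RT-PCR and capillary electrophoresis with fluorescence detection, 24 h post-dosing. Gain or loss of signal fitted relative to DMSO baseline.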
Sequence of Nuclear respiratory factor 1 (Homo sapiens) (Q16656 whole entry, looked up): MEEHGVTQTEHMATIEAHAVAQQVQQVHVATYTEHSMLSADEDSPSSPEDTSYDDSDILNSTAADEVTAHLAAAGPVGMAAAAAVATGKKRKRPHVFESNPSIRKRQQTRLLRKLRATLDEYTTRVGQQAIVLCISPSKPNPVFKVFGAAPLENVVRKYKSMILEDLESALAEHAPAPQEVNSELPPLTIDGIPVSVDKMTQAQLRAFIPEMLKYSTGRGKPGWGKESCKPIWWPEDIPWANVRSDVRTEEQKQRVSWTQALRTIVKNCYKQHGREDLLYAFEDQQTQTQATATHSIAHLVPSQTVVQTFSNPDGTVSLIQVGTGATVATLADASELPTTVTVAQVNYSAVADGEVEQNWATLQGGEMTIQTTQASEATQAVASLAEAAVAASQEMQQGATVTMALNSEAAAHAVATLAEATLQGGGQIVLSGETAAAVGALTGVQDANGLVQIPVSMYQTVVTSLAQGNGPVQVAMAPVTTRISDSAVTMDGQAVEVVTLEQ

In assay [13] the target is Steroid hormone receptor ERR1 (Homo sapiens) (UniProt P11474). In words: ATG_ERRa_TRANS: Attagene TRANS-FACTORIAL HepG2 Assay for human Estrogen-Related Receptor alpha (ERRa) (AID 2282971). The note with it: HepG2 Attagene TRANS reporter, ERRa transactivation. The method in brief: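 Transfected HepG2, 24 h dosing, ERRa-Gal4 chimera driving GAL4-UAS reporter. Readout: reporter mRNA via RT-PCR plus capillary electrophoresis (fluorescence). Positive direction vs DMSO control.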
Sequence of Steroid hormone receptor ERR1 (Homo sapiens) (P11474 whole entry, looked up, the tested form may be a part): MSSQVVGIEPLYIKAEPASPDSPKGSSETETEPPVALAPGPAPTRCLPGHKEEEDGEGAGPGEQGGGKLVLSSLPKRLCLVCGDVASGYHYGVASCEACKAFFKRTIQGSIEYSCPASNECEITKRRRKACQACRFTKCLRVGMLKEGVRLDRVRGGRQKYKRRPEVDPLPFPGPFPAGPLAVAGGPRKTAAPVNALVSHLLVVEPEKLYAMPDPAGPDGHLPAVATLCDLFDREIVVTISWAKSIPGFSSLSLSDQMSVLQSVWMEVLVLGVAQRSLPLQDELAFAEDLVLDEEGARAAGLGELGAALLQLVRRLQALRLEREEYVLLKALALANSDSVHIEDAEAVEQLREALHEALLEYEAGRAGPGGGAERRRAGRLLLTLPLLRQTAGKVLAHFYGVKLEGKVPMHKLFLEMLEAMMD

The target in assay [14] is Estrogen-related receptor gamma (Homo sapiens) (UniProt P62508). The assay is described as follows: ATG_ERRg_TRANS: Attagene TRANS-FACTORIAL HepG2 Assay for human Estrogen-Related Receptor gamma (ERRg) (AID 2282977).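 Further: hits increase reporter signal over DMSO so potencies reflect activators.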 The note with it: HepG2 Attagene TRANS reporter, ERRg transactivation. The essentials:
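HepG2 cells transiently transfected with multiplexed GAL4-UAS reporter units and chimeric NR-Gal4 constructs were exposed to test chemicals for 24 h. Reporter mRNA was measured by RT-PCR, 6-FAM primer extension, HpaI digestion and capillary electrophoresis; gain-of-signal versus DMSO.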

For assay [15], the target named is Oxysterols receptor LXR-alpha (Homo sapiens) (UniProt Q13133). In words: ATG_LXRa_TRANS: Attagene TRANS-FACTORIAL HepG2 Assay for human Liver X Receptor alpha (LXRa) (AID 2282980). The note with it: HepG2 Attagene TRANS reporter, LXRa transactivation. The method in brief:
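Read-out: reporter transcript levels by RT-PCR plus capillary electrophoresis, fluorescence intensity. Transiently transfected HepG2, exogenous NR-GAL4 chimera, GAL4-UAS reporters; 24 h compound exposure. Activity = increase over DMSO negative control.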

Assay [16] deals with Hepatocyte nuclear factor 4-alpha (Homo sapiens) (UniProt P41235). The assay is described as follows: ATG_HNF4a_TRANS: Attagene TRANS-FACTORIAL HepG2 Assay for human Hepatocyte Nuclear Factor 4 alpha (HNF4a) (AID 2282982). The note with it: HepG2 HNF4a transactivation reporter, mRNA readout. The method in brief: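 Transfected HepG2 reporter cells are dosed for 24 h; reporter RNA is reverse-transcribed, amplified, fluorescently labelled and HpaI-digested before CE sizing. Positive-direction fit against DMSO.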
Sequence of Hepatocyte nuclear factor 4-alpha (Homo sapiens) (P41235 whole entry, looked up): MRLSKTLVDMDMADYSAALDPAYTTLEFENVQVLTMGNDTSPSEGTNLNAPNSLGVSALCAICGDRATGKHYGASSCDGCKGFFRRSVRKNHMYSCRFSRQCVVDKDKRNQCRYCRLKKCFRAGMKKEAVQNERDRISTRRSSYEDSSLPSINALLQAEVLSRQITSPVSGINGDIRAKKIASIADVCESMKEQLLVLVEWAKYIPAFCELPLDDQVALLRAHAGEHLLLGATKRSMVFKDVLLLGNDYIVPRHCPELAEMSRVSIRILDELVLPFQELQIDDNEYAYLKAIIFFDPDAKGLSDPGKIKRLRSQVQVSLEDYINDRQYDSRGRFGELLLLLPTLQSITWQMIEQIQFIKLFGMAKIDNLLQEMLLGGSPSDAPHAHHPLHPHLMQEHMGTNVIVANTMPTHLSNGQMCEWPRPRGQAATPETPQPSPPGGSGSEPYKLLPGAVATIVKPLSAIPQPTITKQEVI

Assay [17] in a line: ATG_GAL4_TRANS: Attagene TRANS-FACTORIAL HepG2 Assay for GAL4 (Internal Marker) (AID 2282976). The note with it: HepG2 Attagene TRANS GAL4 internal marker reporter. The method in brief: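 RT-PCR/capillary electrophoresis readout of reporter mRNA. HepG2, transient MRTU transfection (GAL4-UAS reporters), 24 h compound exposure. Background-control endpoint, positive direction vs DMSO baseline.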

For assay [18], the target named is Glucocorticoid receptor (Homo sapiens) (UniProt P04150). The assay is described as follows: ATG_GR_TRANS: Attagene TRANS-FACTORIAL HepG2 Assay for human Glucocorticoid Receptor (GR) (AID 2282978).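 Further: activators score as hits since higher reporter transcript over DMSO is fitted.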 The note with it: HepG2 Attagene TRANS GR reporter, mRNA transcription. The essentials: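 Transient MRTU transfection of HepG2 (GAL4-UAS reporters, exogenous NR-GAL4 chimeras), 24 h dosing. Readout: reporter transcript via RT-PCR + capillary electrophoresis fluorescence. Positive direction vs DMSO baseline.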

For assay [19], the target named is Oxysterols receptor LXR-beta (Homo sapiens) (UniProt P55055). In words: ATG_LXRb_TRANS: Attagene TRANS-FACTORIAL HepG2 Assay for human Liver X Receptor beta (LXRb) (AID 2282981). The note with it: HepG2 Attagene TRANS GAL4-LXRb reporter, mRNA. The method in brief:
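Cells: HepG2, transiently transfected with GAL4-UAS reporter units plus LXRb-Gal4 fusion. Treatment: 24 h. Detection: reporter mRNA by RT-PCR, 6-FAM labelling, HpaI digestion, capillary electrophoresis.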

Assay [20] has as its target Androgen receptor (Homo sapiens) (UniProt P10275). The assay is described as follows: ATG_AR_TRANS: Attagene TRANS-FACTORIAL HepG2 Assay for human Androgen Receptor (AR) (AID 2282973). The note with it: HepG2 Attagene TRANS-FACTORIAL AR reporter transcription. The essentials:
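Readout is reporter transcript abundance, quantified by fluorescent RT-PCR products separated on capillary electrophoresis. Human HepG2 liver cells carried transiently transfected NR-Gal4 chimera plus GAL4-UAS reporter constructs and were dosed for 24 h; activity scored upward versus DMSO.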

Sequence of Estrogen receptor (Homo sapiens) (P03372 whole entry, looked up, the tested form may be a part): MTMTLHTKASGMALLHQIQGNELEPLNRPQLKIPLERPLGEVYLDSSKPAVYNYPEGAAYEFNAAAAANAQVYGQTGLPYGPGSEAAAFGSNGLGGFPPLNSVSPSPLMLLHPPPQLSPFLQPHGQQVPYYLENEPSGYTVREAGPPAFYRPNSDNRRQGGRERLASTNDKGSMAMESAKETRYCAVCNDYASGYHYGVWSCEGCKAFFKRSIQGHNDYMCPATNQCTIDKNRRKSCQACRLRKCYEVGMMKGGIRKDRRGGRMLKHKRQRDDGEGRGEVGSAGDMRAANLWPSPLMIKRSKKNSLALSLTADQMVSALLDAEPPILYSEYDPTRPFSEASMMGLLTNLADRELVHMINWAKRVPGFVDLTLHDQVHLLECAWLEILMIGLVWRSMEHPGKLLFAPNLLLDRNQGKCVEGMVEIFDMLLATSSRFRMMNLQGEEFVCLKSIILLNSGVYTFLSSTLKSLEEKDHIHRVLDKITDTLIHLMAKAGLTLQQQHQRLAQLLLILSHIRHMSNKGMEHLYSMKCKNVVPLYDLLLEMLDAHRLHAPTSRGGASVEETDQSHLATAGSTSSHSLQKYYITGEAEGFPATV
Sequence of Oxysterols receptor LXR-alpha (Homo sapiens) (Q13133 whole entry, looked up, the tested form may be a part): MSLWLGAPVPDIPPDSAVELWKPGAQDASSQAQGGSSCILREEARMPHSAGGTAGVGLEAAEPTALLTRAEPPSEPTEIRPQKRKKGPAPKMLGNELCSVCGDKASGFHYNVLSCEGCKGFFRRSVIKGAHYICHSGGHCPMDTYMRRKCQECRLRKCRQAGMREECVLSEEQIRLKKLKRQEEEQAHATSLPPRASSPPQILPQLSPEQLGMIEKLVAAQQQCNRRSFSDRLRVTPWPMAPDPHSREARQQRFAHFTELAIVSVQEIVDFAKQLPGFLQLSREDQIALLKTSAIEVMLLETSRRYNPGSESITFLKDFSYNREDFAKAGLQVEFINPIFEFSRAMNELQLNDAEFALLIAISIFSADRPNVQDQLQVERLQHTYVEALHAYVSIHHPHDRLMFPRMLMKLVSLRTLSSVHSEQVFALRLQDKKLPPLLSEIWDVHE
Sequence of Transcriptional activator Myb (Homo sapiens) (P10242 whole entry, looked up): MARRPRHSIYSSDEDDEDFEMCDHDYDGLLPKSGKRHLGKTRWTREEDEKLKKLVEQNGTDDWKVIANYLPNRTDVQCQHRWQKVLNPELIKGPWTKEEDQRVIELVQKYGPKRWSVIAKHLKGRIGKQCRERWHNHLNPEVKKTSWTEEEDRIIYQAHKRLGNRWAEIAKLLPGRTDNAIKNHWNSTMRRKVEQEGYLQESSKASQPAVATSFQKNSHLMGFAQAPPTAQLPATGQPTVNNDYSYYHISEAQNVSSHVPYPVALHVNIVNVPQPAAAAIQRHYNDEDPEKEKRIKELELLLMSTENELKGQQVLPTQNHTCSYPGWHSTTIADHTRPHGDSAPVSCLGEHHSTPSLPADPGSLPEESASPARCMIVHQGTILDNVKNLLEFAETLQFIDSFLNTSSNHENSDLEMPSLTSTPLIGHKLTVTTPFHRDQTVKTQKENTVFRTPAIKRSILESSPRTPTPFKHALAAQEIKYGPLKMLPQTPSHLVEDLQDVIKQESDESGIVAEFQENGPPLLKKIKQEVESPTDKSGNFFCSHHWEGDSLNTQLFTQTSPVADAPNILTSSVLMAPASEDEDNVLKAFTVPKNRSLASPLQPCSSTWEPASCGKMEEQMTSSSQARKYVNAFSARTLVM
Sequence of Nuclear receptor subfamily 1 group I member 3 (Homo sapiens) (Q14994 whole entry, looked up, the tested form may be a part): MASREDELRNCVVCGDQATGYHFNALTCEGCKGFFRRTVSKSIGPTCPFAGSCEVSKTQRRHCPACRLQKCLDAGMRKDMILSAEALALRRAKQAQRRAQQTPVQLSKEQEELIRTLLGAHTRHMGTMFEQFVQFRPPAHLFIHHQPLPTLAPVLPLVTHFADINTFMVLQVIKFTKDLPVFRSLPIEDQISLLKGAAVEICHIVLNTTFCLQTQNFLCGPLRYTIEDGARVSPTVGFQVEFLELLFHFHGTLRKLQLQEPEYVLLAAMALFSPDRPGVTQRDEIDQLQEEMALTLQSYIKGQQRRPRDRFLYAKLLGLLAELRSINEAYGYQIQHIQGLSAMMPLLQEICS
Sequence of Oxysterols receptor LXR-beta (Homo sapiens) (P55055 whole entry, looked up, the tested form may be a part): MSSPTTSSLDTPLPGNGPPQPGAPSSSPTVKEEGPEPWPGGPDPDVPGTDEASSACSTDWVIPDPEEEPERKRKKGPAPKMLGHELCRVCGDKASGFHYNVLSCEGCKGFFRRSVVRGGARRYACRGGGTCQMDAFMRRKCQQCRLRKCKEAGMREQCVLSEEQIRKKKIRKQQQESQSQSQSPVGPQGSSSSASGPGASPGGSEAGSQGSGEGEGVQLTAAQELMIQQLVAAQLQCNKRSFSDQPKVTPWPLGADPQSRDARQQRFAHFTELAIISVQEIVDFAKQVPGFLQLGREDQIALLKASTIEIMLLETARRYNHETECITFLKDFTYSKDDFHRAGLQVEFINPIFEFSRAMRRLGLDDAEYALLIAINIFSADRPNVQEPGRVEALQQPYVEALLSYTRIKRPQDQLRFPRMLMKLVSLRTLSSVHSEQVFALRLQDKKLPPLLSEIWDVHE

Consider `CN(N=O)c1ccc([N+](=O)[O-])cc1`, for which the compound was classed as inactive in assay [1], in assay [2], in [3], in assay [4], in assay [5] and in [6]. In addition, the outcome in [7], in [8], in assay [9], in assay [10], in assay [11] and in [12] was inactive.

Consider `O=[N+]([O-])c1c2ccccc2cc2ccccc12`, for which the result in assay [1], in assay [2], in [3], in [13], in assay [5] and in [14] was inactive. The compound was classed as inactive in assay [15], in assay [16], in assay [8], in assay [9], in assay [11] and in assay [12]. Further, the AC50 in assay [4] was 5.59 µM (active).

For the compound `Nc1c(Oc2ccccc2)cc(O)c2c1C(=O)c1ccccc1C2=O`, the call in assay [1], in [3], in assay [5], in assay [6], in [17] and in assay [18] was inactive. Also, the compound was called inactive in assay [19], in [8], in [9], in assay [10], in assay [11] and in assay [12]. Besides, the figures for the AC50 in assay [2] and in assay [4] were 15 µM (active) and 7.82 µM (active), respectively.

As to `CC(C)(C)c1cc([N+](=O)[O-])cc(C(C)(C)C)c1O`, the AC50 in assay [1] was 26.3 µM (active); in [2] it was 3.16 µM (active); in assay [5] it was 4.78 µM (active); in [10], 12.4 µM (active). The outcome in assay [3], in assay [4], in assay [13], in assay [6], in [14] and in [7] was inactive. Further, the compound was called inactive in assay [15], in [16], in assay [11] and in assay [12].

With `NC(=O)CCl`, the result in [1], in assay [2], in assay [3], in [4], in assay [5] and in assay [20] was inactive. Besides, the compound was called inactive in assay [15], in assay [19], in assay [8], in assay [9], in assay [11] and in assay [12].
